Results taken from PubChem BioAssay AID720697 (Broad Institute, 2013).
Measured potencies and affinities stand elsewhere. Inconclusive results are not listed. Active and inactive are the calls of the source.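 Rule for the calls: active = signal loss with fitted half-maximal concentration at or below twice the top valid tested dose in every test run; inconclusive = runs disagree, flat 30 to 70% signal loss, or poor fit; inactive = all runs flat, opposite direction, or potency beyond limit.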

Assay: HEK293T cytotoxicity, dose response, cytotoxicity control for miR-122 modulator project, cell-based, inhibitor set, cherry-pick, set 2 (AID 720697)
Settings: HEK293T viability, CellTiter-Glo luminescence, 48 h; series mostly up to 26 µM

COc1ccc(C2SCC(=O)Nc3c2c(=O)[nH]n3C2CCCCCC2)cc1 (configuration not stated)
outcome: inactive

COc1ccc2c(c1)c(CCN)c(C)n2Cc1ccccc1
outcome: inactive
